test system: Staphylococcus aureus; assay: Antibacterial activity against Staphylococcus aureus MRSA ATCC 43300 (CO-ADD:GP_020); MIC in CAMBH media using NBS plates, by Resazurin F(560/590); type: functional; details: Concentration 20 uM, ASSAY_TEST Inhibition of Bacterial Growth, detection method Resazurin, Fluorescence (ex560/em590), MEDIA CAMHB, plate type 384well, CORNING #3640, time 18 hr

Structure (SMILES) | Inhibition
Nc1ncnc2c1ncn2C1C=C(CO)C(O)C1O (stereo not drawn) | 4.94%
CC1=Nc2ccccc2/C1=C\c1c(C)[nH]c2ccccc12 | 7.03%
CC1(C)OC2C(CO)OC(n3cnc4c(S)ncnc43)C2O1 (stereo not drawn) | 1.89%
CCOP(=O)(OCC)/C(C#N)=C/c1ccc([N+](=O)[O-])cc1 | 10.14%
Clc1[nH]cnc2nccc1-2 | 1.4%
O=C(Nc1cccc([N+](=O)[O-])c1)c1ccc2ccccc2c1O | 0.95%
Nc1ccc(S(=O)(=O)NCC2CCCCO2)cc1 (stereo not drawn) | 11.97%
CCOC(=O)c1c(N)ssc1=S | 5.44%
Cc1cc2c(c(C#N)c1C)NC=NC2C (stereo not drawn) | 11.79%
CC(C)N(C(=O)c1cccc([N+](=O)[O-])c1)C(C)C | 9.59%
Nc1ccc(Br)cc1Br | 10.2%
ClCC(CNCc1ccccc1)c1ccccc1 (stereo not drawn) | 7.68%
CC(C)(C)CC(C)(C)n1nnnc1N | 12.74%
O=c1[nH]c(=S)c2ncn(-c3ccccc3)c2[nH]1 | -3.01%
Cc1nnc2nc(-c3ccccc3)nc(-c3ccccc3)n12 | -12.94%
O=C1c2ccccc2C(=O)C1c1ccccn1 | -5.11%
CCOC(=O)/C(C#N)=C\c1c[nH]c2ccccc12 | -10.31%
O=C(N(c1ccccc1)c1ccccc1)N(c1ccccc1)c1ccccc1 | 13.33%
COc1cc(S(N)(=O)=O)c(OC)cc1N | 4.84%

Structure (SMILES) | Inhibition
CSc1ccc(NC(=O)Nc2cc(C)ccn2)cc1 | 4.66%
CCCOc1ccc(-c2nc(-c3ccc(N)cc3)cs2)cc1 | 6.42%
CC(C)=C(c1ccc(Cl)cc1)c1c(N)ncnc1N | 3.52%
c1ccc(-c2ccc3c(c2)NCCN3)cc1 | 0.03%
CCCCSc1nc(O)cc(C(=O)O)n1 | 3.28%
COC(=O)C1CC(O)C(O)C(O)C1 (stereo not drawn) | 17.7%
CCn1c2ccccc2c2c3ncc4cccn4c3ccc21 | -13.6%
N#C/C(=C\c1ccc[nH]1)C(=O)c1ccccc1 | 9.96%
CC(C)Cc1nnc(N)s1 | 5.28%
Nc1ccc2c(c1)Cc1cc(Cl)c(Cl)cc1-2 | 12.19%
O=C(NC1CCCCC1)c1cc2ccccc2cc1O | 11.46%
Cn1c(=O)c2c(nc(Cc3ccccc3)n2C)n(C)c1=O | 3.97%
Nc1nc(N)c(/N=N/c2ccc(C(=O)O)cc2)c(N)n1 | 20.24%
c1ccc(-c2nnc(-c3ccccn3)s2)nc1 | 3.28%
Cc1cc(O)c2c(C)ccc(C)c2n1 | 0.21%
O=C(NC(=S)Nc1cccc(O)c1)c1ccco1 | 2.34%
Cc1nn(-c2ccccc2)nc1C(=O)Nc1ccc2[nH]ncc2c1 | 18.91%
CC1CC(C)(C)NC2(CCCC2)N1 (stereo not drawn) | 12.12%
N#Cc1n[nH]c2nc[nH]c(=O)c12 | 10.72%

Reference: ChEMBL document CHEMBL4296182, “CO-ADD screening of NIH NCI Diversity Set V”
